Only some compounds are listed: those with a hit (about 11% of all), similar ones and a draw of the others.
NS1 inh – inhibitors of influenza NS1 protein function; Potency, µM (doses to about 46.1 µM), for inactives: at the top dose activity, positive = more growth; 270,000 tested, 0.4% active; AID 2326; calls by dose curve; further: actives are rising curves; nearly all actives have a fitted effect of over 50% in size
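In this qHTS, NS1 from influenza A is expressed in budding yeast, where it slows growth. Cells are switched from glucose to 2% galactose medium (pH 6.0, -URA), treated with compound, and growth recovery is read at OD600.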
Pf growth 48h – P. falciparum growth inhibition at 48 hours (one generation); P. falciparum luciferase growth in erythrocytes, 48 h; Potency, µM (titrated, usually from 28.7 µM), without a hit: top-dose activity change, negative = inhibition, actives largely listed as inhibitors; 310,000 tested, 5.9% active; AID 504832; further: on the % scale 0 is the no-effect control and ±100 the full control effect
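First compound was added to culture medium, then infected red cells at 0.1% parasitemia and 2% hematocrit (final). After incubation at 37 C under 5% CO2, luciferase detection reagent was dispensed and light output recorded.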
Sm TGR inh – blocks Schistosoma mansoni thioredoxin glutathione reductase; Potency, µM (highest dose often 114 µM), without a hit: top-dose activity change, negative = inhibition, actives largely listed as inhibitors; AID 485364; 360,000 tested, 3% active; Q962Y6; purified TGR, DTNB reduction, TNB absorbance 405 nm; further: on the % scale 0 is the no-effect control and ±100 the full control effect; nearly all actives have a fitted effect of over 60% in size
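Kinetic colorimetric format: TGR-catalysed, NADPH-driven DTNB reduction monitored via TNB absorbance. Enzyme dispensed at 20 nM; compound exposure 15 min at room temperature before reaction start.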
AMA1 RON2 block – inhibitors of Plasmodium falciparum AMA1-RON2 interaction | 360,000 tested, 0.2% active | AlphaScreen AMA1-biotinylated RON2 peptide binding | Potency, µM (series often up to 58.2 µM), inactives show top-dose activity change, negative = inhibition, actives largely listed as inhibitors;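 further: 0% = vehicle wells and -100% = peptide control; nearly all actives have a fitted effect of over 45% in size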
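AMA1 (3D7) with his tag at 25 nM final met compounds first, then biotinylated RON2 peptide at 25 nM; detection used donor plus acceptor beads, 10 µg/mL apiece, read by AlphaScreen after 30 min at room temperature.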
Pf growth 96h – P. falciparum growth inhibition at 96 hour, primary screen for plastid delayed-death inhibitors; P. falciparum luciferase reporter growth, 96 h; Potency, µM (series often up to 28.7 µM), inactives show at the highest dose activity change, negative = inhibition, actives largely listed as inhibitors; 320,000 tested, 6.9% active; AID 504834; further: on the % scale 0 is the no-effect control and ±100 the full control effect
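Delayed-death screen, second-generation endpoint: infected erythrocytes, 2% hematocrit, 0.05% parasitemia final; 96 hours at 37 C, 5% CO2; luciferase detection reagent; luminescence decrease equals reduced growth.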
Starred values were filed as active, the others as inactive; ? = inconclusive; . = no result given; [ ] = dose if it differs, or a comment. Unless noted, the call rests on the fitted dose curve; in most records, active means well fitted curve in the direction sought with a large enough effect; inconclusive means small, poorly fitted or top-dose-only effect, or another doubt; inactive means no such curve, though single readings can be large; an effect the other way counts as inactive or inconclusive. Potency means the concentration at half of the fitted maximal effect.

SMILES | NS1 inh | Pf growth 48h | Sm TGR inh | AMA1 RON2 block | Pf growth 96h
O=C(Nc1nccs1)c1cccc(S(=O)(=O)N2CCCC2)c1 | ? | 1% | -3% | 28% | 79%
CCOc1ccc(-n2c(C)cc(/C=N/NC(=O)C(N)=O)c2C)cc1 | -6% | -6% | ? | 59% | 0%
O=C(OCn1ncc(Cl)c(Cl)c1=O)c1ccc(F)cc1 | -103% | ? | 7.1µM* | . | ?
COc1ccc(N2CC(C(=O)Nc3nnc(SCC(=O)N4CCOCC4)s3)CC2=O)cc1 (centres undefined) | 20% | -20% | -21% | -4% | 6.6µM*
CCOC(=O)c1ccc(NC(=O)CCCn2nc(C)c3sc4ccccc4c3c2=O)cc1 | . | . | -35% | . | .
Cc1ccc(C(=O)OCC(=O)N2CCC(c3ccccc3)=N2)cc1 | . | . | . | -13% | .
Cc1cc(C)n(CCNC(=O)[C@H]2O[C@@H](n3cnc4c(N)ncnc43)[C@H](O)[C@@H]2O)n1 | . | . | . | 6% | .
COc1cccc(-c2nc(S(=O)(=O)c3ccccc3)c(N3CCCCC3)o2)c1 | . | . | 2% | . | .
c1csc(C2Nc3cccc4cccc(c34)N2)c1 | 3% | ? | 22µM* | -4% | ?
O=S(=O)(c1ccc(-c2ccon2)s1)N1CCN(c2ccncc2)CC1 | ? | 1.3µM* | ? | -13% | 5%
CCCCC(=O)Nc1ccc2c(c1)nc1n2CCN(CCOC)C1 | 3% | -10% | -11% | 1% | -16%
COc1ccc(-c2noc(CCC(=O)N(C)c3cc(Cl)ccc3OC)n2)cc1 | . | . | 4% | . | .
Cc1ccc2c(c1)N(S(=O)(=O)c1ccc(CN3C(=O)c4cccnc4C3=O)s1)CCO2 | -18% | 25% | 3% | 49% | 4.1µM*
O=C(Nc1ccc(S(=O)(=O)N2CCCCC2)cc1)c1ccco1 | -2% | ? | 0% | -3% | -8%
CCC(Oc1ccc(C)cc1)C(=O)Nc1ccc(S(=O)(=O)Nc2cc(C)on2)cc1 (centres undefined) | 18% | 8% | -4% | -3% | 8.3µM*
CCc1noc(C)c1C(=O)OC(C)C(=O)Nc1ccc2c(c1)OCO2 (centres undefined) | . | 6% | -1% | 2% | 23%
COc1cccc(NC(=O)/C=C/c2ccc(S(=O)(=O)N3CCOCC3)cc2)c1 | . | ? | 1% | 3% | 10µM*
COc1cc(NC(=O)C2=C(C)OCCS2)c(Cl)cc1C(=O)NCCN(C)C | -2% | -5% | -10% | 7% | ?
O=S(=O)(O)c1cccc(N=Nc2c(O)ccc3ccccc23)c1 | 2% | ? | 20µM* | -25% | 10µM*
C[N+](C)(C)CC/C=C1/c2ccccc2CSc2ccccc21 | 18% | 9.3µM* | 3% | -2% | 4.1µM*
CCc1cc[n+](/C(C(=S)Nc2cccc(C)c2)=C(/[O-])c2ccc(C)c([N+](=O)[O-])c2)cc1 | 3% | ? | -1% | ? | 0.15µM*
CCOC(=O)Cc1csc(NC(=O)CCCC(=O)O)n1 | -2% | 32% | 8% | -13% | 48%
O=C(O)C1Nc2ccc(C(F)(F)F)cc2C2OCCC12 (centres undefined) | . | . | . | -1% | .
CCOc1ccc(S(=O)(=O)NCc2ccccn2)c(C)c1C | 6% | ? | 11% | 11% | 10µM*
COc1ccc(CCN2CC(C(=O)NCc3ccon3)CCC2=O)cc1 (centres undefined) | . | . | . | 6% | .
SMILES | NS1 inh | Pf growth 48h | Sm TGR inh | AMA1 RON2 block | Pf growth 96h
CCN(CC)CCN1C(=O)C(=O)/C(=C(/O)c2ccc(OC)cc2)C1c1cccs1 (centres undefined) | ? | ? | 45µM* | . | 0%
Cc1c(CCC(=O)NCCc2ccc(Cl)cc2)c(=O)oc2c(C)c(O)ccc12 | . | . | 0% | . | .
CCOc1nc(NC(C)C)nc(N2CC3CC(C2)c2cccc(=O)n2C3)n1 (centres undefined) | . | 6% | -7% | 4% | 39%
CCOC(=O)N1CCN(C(=O)C[C@@H]2C[C@@]3(C(=O)OC)CCCCC=C3N(Cc3ccc(Cl)cc3Cl)C2=O)CC1 | . | . | . | -2% | .
CN1CCN(C(=O)CN2C(=O)CC(C)(C)S(=O)(=O)c3ccccc32)CC1 | -5% | . | ? | 3% | .
COc1cc(NC(=O)Cn2ncc3c([nH]c4ccc(C)cc43)c2=O)cc(OC)c1OC | . | . | 0% | . | .
Cc1noc(C)c1COC(=O)CCCc1nc2ccccc2s1 | -10% | -18% | 5% | -13% | 5.2µM*
CCN(Cc1ccccc1)S(=O)(=O)c1ccc2c(c1)NC(=O)CC(=O)N2 | . | 40% | -25% | 0% | -25%
Cc1ccc2[nH]c(C(=O)N/N=C/c3ccccc3C(=O)O)c(-c3ccccc3)c2c1 | ? | -20%[0.00184 µM] | 0% | 27% | 0.74µM*
O=C(CCS(=O)NCc1ccccc1)NCc1ccccc1 (centres undefined) | -9% | 19% | 32µM* | . | 16%
COc1ccc(CCNC(=O)c2c(C)oc3ncn(CC(C)C)c(=O)c23)c(OC)c1 | . | . | 3% | . | .
COc1ccc(C2=C(N)c3ccccc3C2=O)cc1 | -6% | -5% | 4% | -13% | 10µM*
COC(=O)C1=C(c2ccc(OCc3ccccc3)cc2)C[C@@H]2CC[C@H]1N2C(=O)NCc1ccc2[nH]ccc2c1 | . | . | . | -15% | .
Cc1ccccc1C(=O)N1CCN(c2ccc(NC(=O)c3ccco3)cc2Cl)CC1 | -104% | 3.3µM* | -16% | -9% | 1%
C[C@H]1NC(=O)[C@@]2(C)[C@H](c3ccccc3)[C@H]3COc4ccccc4[C@@H]3N2C1=O | . | . | . | 2% | .
Cn1c(=O)n(CC(=O)NCC2CCCO2)c(=O)c2c3c(sc21)CCCC3 (centres undefined) | -4% | 17% | 7% | 0% | -28%
Cc1ccc(S(=O)(=O)c2cc(N3CCOCC3)nc(-c3ccccc3)n2)cc1 | -7% | ? | 4% | 15% | 8.3µM*
COc1ccc(C2N(c3cc(C)on3)C(=O)C3CCCN32)cc1 (centres undefined) | 6% | -32%[1.15 µM] | 12% | 0% | 3.3µM*
C1=C(c2ccc(-c3ccccc3)cc2)Nc2ncnn2C1c1ccco1 (centres undefined) | -78% | 7% | 22µM* | 8% | 19%
COc1ccc(OCC(=O)Nn2c(-c3ccc(C)cc3)nc3ccccc3c2=O)cc1 | 9% | 27% | 2% | 8% | -7%
CN(C)c1cc(-c2ccccc2)nc(-c2ccccc2)n1 | 10% | 33% | 10% | 6% | 0%
CCCCN(Cc1cc2ccccc2[nH]c1=O)C(=O)c1cccc(Cl)c1 | . | . | 10% | . | .

Source: PubChem BioAssay (National Center for Advancing Translational Sciences (NCATS))
